# High-throughput results (PubChem BioAssay)
# A selection: hits, their analogues and other compounds. The true share with any hit is near 21%.
# NS1 function inh: blocks influenza NS1 protein function; Potency, µM (doses to about 46.1 µM); hit rate 0.4% among 270,000; AID 2326; calls by dose curve; also: actives are rising curves; nearly all actives have a fitted effect of over 50% in size
#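 Growth recovery, yeast-based: influenza A NS1 expressed in S. cerevisiae causes slow growth, and suppressors are detected by OD600. The parent strain without NS1 is used as positive control.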
# Pf growth 96h: inhibits malaria parasite growth, 96 h | P. falciparum luciferase reporter growth, 96 h | Potency, µM (titrated, usually from 28.7 µM), hits mostly inhibitors | hit rate 6.9% among 320,000
#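 P. falciparum expressing integrated firefly luciferase grown in erythrocytes (2% hematocrit, 0.05% parasitemia final) with compounds for 96 hours at 37 C, 5% CO2. Growth inhibition read as loss of luminescence after adding luciferase detection reagent.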
# Shiga toxin inh: inhibitors of Shiga toxin in Vero cells; Vero cells, Shiga toxin protein synthesis inhibition reporter; inhibition, % at 38.7 µM; hit rate 9.2% among 290,000; AID 2315; in the data active = inhibition mostly above about 28%, no sharp cut-off; inactive = mostly below about 43%
# CHX counter: counter-screen for Shiga toxin inhibitors: cycloheximide protein synthesis inhibition; max response, %; cell reporter, cycloheximide protein synthesis inhibition counterscreen; hit rate 12% among 300,000; AID 2314; in the data active = max response mostly above about 13%, no sharp cut-off; inactive = mostly below about 14%; also: read at 38.3 µM for the half of the compounds with a filed dose
# Pf growth 48h: P. falciparum growth inhibition at 48 hours (one generation) | P. falciparum luciferase growth in erythrocytes, 48 h | Potency, µM (doses to about 28.7 µM), usual class: inhibitors | hit rate 5.9% among 310,000 | AID 504832
#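 Cell-based growth assay: transgenic P. falciparum expressing firefly luciferase, cultured in red cells within RPMI 1640 containing 0.5% w/v Albumax, 24 mM bicarbonate and gentamycin. A drop in luciferase activity indicates inhibition.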
# Sm TGR inh: S. mansoni TGR enzyme inhibition. Q962Y6. purified TGR, DTNB reduction, TNB absorbance 405 nm. Potency, µM (doses to about 114 µM), hits mostly inhibitors. hit rate 3% among 360,000. AID 485364; also: nearly all actives have a fitted effect of over 60% in size
#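 First, TGR (20 nM dispensed) and NADPH were mixed with compound. Second, a 15 min room-temperature incubation followed. Third, further NADPH and then DTNB were added to start the reaction. Finally, TNB absorbance was monitored kinetically.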
# Numbers stand for hits; i = inactive; ? = inconclusive; nt = no result given; ! = a repeat was not active; [ ] = dose if it differs, or a comment. Unless noted, calls follow the shape of the dose curve; as a rule, active = well fitted curve in the direction sought with a large enough effect; inconclusive = small, poorly fitted or top-dose-only effect, or another doubt; inactive = no such curve, though single readings can be large; an effect the other way counts as inactive or inconclusive.
SMILES,NS1 function inh,Pf growth 96h,Shiga toxin inh,CHX counter,Pf growth 48h,Sm TGR inh
CCN(CC)S(=O)(=O)c1ccc(N2CCOCC2)c(NS(=O)(=O)c2cccs2)c1,nt,i,nt,nt,i,i
Cc1ccc(NC(=O)CSc2nnc(Cc3ccccc3)o2)cc1,nt,12µM,i,i,i,i
COc1cc(-c2[nH]ncc2CN2CCc3sccc3C2)cc(OC)c1OC,i,i,i,i,?,i
COc1ccc(N2CCOCC2)c(NC(=O)c2cccc3ccccc23)c1,i,i,i,i,3.7µM,i
Cc1ccc(C)c(NC(=O)CCc2c(C)n(C)c3cc(-c4ccccc4C)nn3c2=O)c1,nt,nt,nt,nt,nt,i
COCCN=c1scc(-c2ccco2)n1/N=C/c1ccc(O)c(O)c1O,i,?,i,i,?,13µM
Cc1cc(N2C(=O)C(O)=C(C(=O)c3cc4ccccc4o3)C2c2cccs2)no1 (stereo unspecified),i,i,i,19,i,56µM
COC(=O)CCC(=O)OC1(C)C(=O)C=C2C=C(C3CC3)N(Cc3ccccc3)C=C2C1=O (stereo unspecified),i,?,i,i,?,i
CC1CCCCN1C(=O)CSc1nnc(-c2ccccc2O)o1 (stereo unspecified),i,i,55.5,21.2,i,i
CCCn1c(C)cc(C(=O)COC(=O)c2cc(S(=O)(=O)NCC(C)C)c(Cl)cc2Cl)c1C,i,nt,i,i,i,i
Cc1cc(C)c(C)c(S(=O)(=O)N2CCC(C(=O)Nc3ccncc3)CC2)c1C,i,13µM,i,i,?,i
Nc1nc(SCc2cccc([N+](=O)[O-])c2)n[nH]1,i,i,i,i,i,i
Cc1cc(C)n2nc(SCC(=O)N(CCC#N)c3ccccc3F)nc2n1,nt,?,nt,nt,?,i
O=C(NCCCCCCNC(=O)c1ccccc1O)c1ccccc1O,i,?,i,i,8.28µM,i
Cc1cc(C)n(-c2nc3ccccc3nc2Nc2cccc(C)c2C)n1,nt,nt,nt,nt,nt,i
O=C(NC1CCN(C(=O)N2c3ccccc3Sc3ccccc32)CC1)c1ccco1,i,?,i,i,1.65µM,i
Cc1cc(NS(=O)(=O)c2ccc(NC(=O)COc3ccccc3[N+](=O)[O-])cc2)no1,i,?,i,i,i,i
O=C(N/N=C/c1ccc(O)c(O)c1O)/C(=C/c1ccc([N+](=O)[O-])cc1)NC(=O)c1ccccc1,i,9.3µM,i,i,nt,i
COc1cc2cc(C(C)(C)O)oc(=O)c2cc1OC,nt,i,nt,nt,i,i
Cc1cccc(C)c1NS(=O)(=O)c1ccc(NS(=O)(=O)c2ccc3c(c2)OCCO3)cc1,nt,nt,nt,nt,nt,i
c1ccc(CN2CCOCCOCCOCCOCC2)cc1,i,i,i,i,i,i
COCCn1c(C)cc(/C=C2/SC(=O)N(C(C)C(=O)OC)C2=O)c1C (stereo unspecified),i,i,89,53,i,i
CCOC(=O)CSCc1cn2cc(Cl)ccc2n1,i,nt,i,24,i,i
CC1CN(C(=O)c2cccn(Cc3c(Cl)cccc3Cl)c2=O)CC(C)O1 (stereo unspecified),i,i,i,i,i,nt
COc1cc(OC)nc(-n2ncc(Br)c(Br)c2=O)n1,i,13µM,i,i,?,1.8µM
SMILES,NS1 function inh,Pf growth 96h,Shiga toxin inh,CHX counter,Pf growth 48h,Sm TGR inh
CC(=C1C(=O)c2ccccc2C1=O)N1CCN(C/C=C/c2ccccc2)CC1,i,nt,i,i,i,?
CC(C)(C)NC(=S)NNC(=O)c1cccc(Br)c1,nt,i,74,40,i,i
O=C1N(c2ccccc2)CCN1c1ccccc1,i,10.4µM,nt,37.8,i,i
Cc1nc(NC(=O)c2ccccc2)sc1C1(C)CC(c2c(Cl)cccc2Cl)=NO1 (stereo unspecified),i,?,i,i,13.1µM,31.6µM
CC1(OC(=O)C2CCCC2)C(=O)C=C2C=C(c3ccsc3)N(CCCCO)C=C2C1=O (stereo unspecified),i,?,i,i,?,i
Cc1c(C(=O)N(Cc2cccc(Br)c2)C2CCS(=O)(=O)C2)oc2ccc(F)cc12 (stereo unspecified),i,13.1µM,i,i,?,i
O=c1cc(-c2cccc(Cl)c2)oc2cccc(O)c12,i,?,i,27!,i,?
Cc1oc(-c2ccc(Cl)cc2)nc1CS(=O)CC(=O)NCc1cccs1 (stereo unspecified),i,?,i,i,nt,?
Cc1ccc2c(c1)c1c(n2CC(O)CNC2CCCC2)CCCC1 (stereo unspecified),i,?,i,i,i,i
Cc1ccc(C)c(NS(=O)(=O)c2cc3c4c(c2)CC(=O)N4CCC3)c1,i,i,i,i,10.4µM,i
Cc1cccn2c(=O)c3cc(C(=O)NCCc4ccccc4)c(=N)n(Cc4ccco4)c3nc12,i,?,i,i,1.5µM,i
NC(=O)COc1ccc2oc(-c3ccccc3)cc(=O)c2c1,nt,i[5.75 µM],69,27,i,i
CC(=O)[C@@H]1[C@@H](C(=O)c2ccc(C)cc2)[C@]2(C(=O)Nc3ccccc32)[C@H]2C=Cc3cc(F)ccc3N12,i,?,i,i,?,?
Cc1cc(C)cc(NC(=O)Cn2nnc3ccccc3c2=O)c1,nt,i,i,i,i,i
COCCCN1C(=O)c2ccc(C(=O)Nc3ccc(OC)cc3)cc2C1=O,i,?,i,14.8,nt,i
COC(=O)C1=C[C@@H](C(=O)OC)[C@@H]2C3=C(C(=O)[C@]2(C)NC(=O)c2ccccc2)[C@H](C)[C@@H]2C(=O)NC(=O)[C@@H]2[C@@H]3C1,nt,nt,i,i,nt,nt
CC1CCc2c(sc(NC(=O)/C=C/c3cccs3)c2C(=O)O)C1 (stereo unspecified),i,9.3µM,i,i,i,i
COc1ccc(NC(=O)C2C3C=CC(C3)C2C(=O)NCc2ccco2)c(OC)c1 (stereo unspecified),i,?,i,i,i,i
CCOC(=O)CSc1nc2cc(S(=O)(=O)N3CCOCC3)ccc2n1CC,nt,?,nt,nt,i,i
Cc1cccc(Nc2nnc(SCC(=O)N(C)C3CCS(=O)(=O)C3)s2)c1C (stereo unspecified),i,2.9µM,i,i,?,i
COc1cc(C(=O)N(C)CCOc2ccccc2)ccc1OCC(=O)Nc1cccc(C(F)(F)F)c1,nt,i,nt,nt,i,i
S=C(Nc1ccccn1)NC1CCCC1,i,i,i,i,i,?
CC(=O)C1=C(O)C(=O)N(c2ccc(Br)cn2)C1c1ccc(F)cc1 (stereo unspecified),i,i,74.8,37.5,i,nt
Cc1csc(=O)n1CC(=O)OCC(=O)c1c(N)n(CC(C)C)c(=O)n(C)c1=O,nt,i,nt,nt,i,i
N=c1c(C(=O)NCc2ccccc2)cc2c(=O)n3ccccc3nc2n1Cc1ccco1,i,i,i,i,nt,i
SMILES,NS1 function inh,Pf growth 96h,Shiga toxin inh,CHX counter,Pf growth 48h,Sm TGR inh
Cc1cccn2c(=O)c(/C=C(\C#N)c3nc4ccccc4s3)c(Oc3ccc(Br)cc3)nc12,nt,nt,nt,nt,nt,i
COc1ccc(-n2c(=O)c3ccccc3n(Cc3ccccc3C)c2=O)c(OC)c1,nt,nt,nt,nt,nt,i
c1ccc(-c2nc3c4ccccc4ccn3c2CN2CCOCC2)cc1,i,i,64,49,i,i
O=C(CSc1nccc(=O)[nH]1)NCc1ccc(Cl)cc1,nt,i,i,i,i,i
CC(C)c1ccc(NC(=O)CSC2=Nc3ccccc3C3=NC(CC(=O)NCc4ccco4)C(=O)N23)cc1 (stereo unspecified),nt,nt,nt,nt,nt,i
COc1cccc(C2C=C(c3ccc(OC)cc3OC)Nc3nnnn32)c1 (stereo unspecified),i,i,i,i,i,25µM
